Experimental findings from publication PMC7862700, “An all-to-all approach to the identification of sequence-specific readers for epigenetic DNA modifications on cytosine” are described below.

Holding throughout (assay): DAPPL (digital affinity profiling via proximity ligation, sequencing); 10 mM Tris-HCl pH 7.5, 50 mM NaCl, 1 mM DTT, 4% glycerol, room temperature, 30 min; GST-TFs on glutathione beads, 16-mer random dsDNA library, 0.1% formaldehyde crosslink after washing; high values mean tight binding
In one test the target is T1, EHF (Homo sapiens, UniProt Q9NZC4 1-300).
T1 sequence: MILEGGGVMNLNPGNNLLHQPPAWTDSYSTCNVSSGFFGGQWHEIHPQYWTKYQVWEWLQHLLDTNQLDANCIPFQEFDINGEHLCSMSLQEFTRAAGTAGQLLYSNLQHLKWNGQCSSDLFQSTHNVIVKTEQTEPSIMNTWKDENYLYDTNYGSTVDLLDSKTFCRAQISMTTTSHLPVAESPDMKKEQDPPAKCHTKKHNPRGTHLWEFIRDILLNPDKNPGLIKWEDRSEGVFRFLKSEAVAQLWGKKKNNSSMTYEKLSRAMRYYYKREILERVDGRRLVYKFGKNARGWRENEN
Particulars: protein: recombinant; tags: N-terminal GST; dsDNA, one strand shown. The procedure, abridged:
(§1)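 Human transcription factors carrying a GST fusion were produced in yeast, bound to glutathione beads, tagged with DNA barcodes and pooled together with a tag-only sample. Each pool was held with 200 nmole of a random double-stranded 16-mer DNA library in Tris/NaCl/DTT/glycerol buffer for 30 min at room temperature, then washed, crosslinked in 0.1% formaldehyde, proximity-ligated with BsaI/T4 ligase (1 h, 37 °C), PCR-amplified and sequenced on an Illumina NextSeq500. Binding signal is the read frequency of each hexamer for a given factor divided by its frequency in the tag-only sample.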

The target in the next test is HSF1 (Homo sapiens, UniProt Q00613 1-529). Particulars: protein: recombinant; tags: N-terminal GST; chain copies: 3; dsDNA, one strand shown. The gist of the method:
as §1

For the next test, the target named is T2, ELF3 (Homo sapiens, UniProt P78545 1-371).
T2 sequence: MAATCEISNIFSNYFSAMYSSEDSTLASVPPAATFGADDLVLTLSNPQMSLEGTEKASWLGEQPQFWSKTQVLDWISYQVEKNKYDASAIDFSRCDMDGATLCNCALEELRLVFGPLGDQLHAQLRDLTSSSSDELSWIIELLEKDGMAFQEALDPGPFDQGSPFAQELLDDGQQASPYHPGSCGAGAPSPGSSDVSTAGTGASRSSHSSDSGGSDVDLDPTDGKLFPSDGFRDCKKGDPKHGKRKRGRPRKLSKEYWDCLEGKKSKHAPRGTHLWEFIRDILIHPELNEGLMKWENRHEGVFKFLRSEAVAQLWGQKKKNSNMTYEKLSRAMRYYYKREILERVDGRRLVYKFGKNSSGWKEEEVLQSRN
The settings on record: protein: recombinant; tags: N-terminal GST; dsDNA, one strand shown. The procedure, abridged:
as §1

Another test concerns the target CRX (Homo sapiens, UniProt O43186 1-299). The settings on record: protein: recombinant; tags: N-terminal GST; dsDNA, one strand shown. The gist of the method: as §1
A further test has as its target ETV6 (Homo sapiens, UniProt P41212 1-452). The settings on record: protein: recombinant; tags: N-terminal GST; dsDNA, one strand shown. The gist of the method:
as §1

Another test deals with ELF1 (Homo sapiens, UniProt P32519 1-619). The settings on record: protein: recombinant; tags: N-terminal GST; dsDNA, one strand shown. The gist of the method: as §1
In the next test the target is T3, ELK3 (Homo sapiens, UniProt P41970 1-407).
T3 sequence: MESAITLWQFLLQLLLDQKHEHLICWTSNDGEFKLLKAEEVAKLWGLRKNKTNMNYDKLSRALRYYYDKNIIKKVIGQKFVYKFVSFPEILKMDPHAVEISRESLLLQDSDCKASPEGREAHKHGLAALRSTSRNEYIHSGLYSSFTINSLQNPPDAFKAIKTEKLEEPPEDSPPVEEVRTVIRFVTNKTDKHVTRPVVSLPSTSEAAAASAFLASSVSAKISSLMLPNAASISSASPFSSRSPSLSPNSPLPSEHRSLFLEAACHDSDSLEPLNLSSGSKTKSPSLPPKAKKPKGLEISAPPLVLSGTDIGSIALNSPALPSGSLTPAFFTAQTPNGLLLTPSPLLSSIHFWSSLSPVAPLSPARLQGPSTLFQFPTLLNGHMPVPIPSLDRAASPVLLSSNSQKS
Particulars: protein: recombinant; tags: N-terminal GST; dsDNA, one strand shown. The procedure, abridged:
as §1

Another test addresses T4, ETV2 (Homo sapiens, UniProt O00321 1-342).
T4 sequence: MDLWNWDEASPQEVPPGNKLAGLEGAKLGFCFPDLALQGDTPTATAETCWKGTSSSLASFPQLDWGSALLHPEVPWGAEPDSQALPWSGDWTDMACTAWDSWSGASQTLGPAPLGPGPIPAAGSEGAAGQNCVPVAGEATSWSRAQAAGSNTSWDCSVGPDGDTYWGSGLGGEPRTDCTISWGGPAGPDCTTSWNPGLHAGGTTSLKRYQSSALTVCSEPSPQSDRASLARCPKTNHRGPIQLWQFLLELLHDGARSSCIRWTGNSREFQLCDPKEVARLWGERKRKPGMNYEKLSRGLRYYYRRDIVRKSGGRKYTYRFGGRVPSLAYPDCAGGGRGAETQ
Particulars: protein: recombinant; tags: N-terminal GST; dsDNA, one strand shown. The gist of the method:
as §1

In another test the target is T5, ETV3L (Homo sapiens, UniProt Q6ZN32 1-361).
T5 sequence: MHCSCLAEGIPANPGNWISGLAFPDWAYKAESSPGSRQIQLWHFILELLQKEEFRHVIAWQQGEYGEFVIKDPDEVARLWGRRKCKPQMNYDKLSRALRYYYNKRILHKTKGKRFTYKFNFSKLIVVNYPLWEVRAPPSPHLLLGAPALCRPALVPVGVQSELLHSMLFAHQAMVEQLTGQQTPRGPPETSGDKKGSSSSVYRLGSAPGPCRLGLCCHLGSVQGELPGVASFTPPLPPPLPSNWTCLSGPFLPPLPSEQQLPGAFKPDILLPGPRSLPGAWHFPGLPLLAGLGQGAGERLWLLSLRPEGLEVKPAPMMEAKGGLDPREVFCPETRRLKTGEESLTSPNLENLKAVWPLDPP
The settings on record: protein: recombinant; tags: N-terminal GST; dsDNA, one strand shown. The procedure, abridged: as §1

The target of the next test is T6, ETS2 (Homo sapiens, UniProt P15036 1-469).
T6 sequence: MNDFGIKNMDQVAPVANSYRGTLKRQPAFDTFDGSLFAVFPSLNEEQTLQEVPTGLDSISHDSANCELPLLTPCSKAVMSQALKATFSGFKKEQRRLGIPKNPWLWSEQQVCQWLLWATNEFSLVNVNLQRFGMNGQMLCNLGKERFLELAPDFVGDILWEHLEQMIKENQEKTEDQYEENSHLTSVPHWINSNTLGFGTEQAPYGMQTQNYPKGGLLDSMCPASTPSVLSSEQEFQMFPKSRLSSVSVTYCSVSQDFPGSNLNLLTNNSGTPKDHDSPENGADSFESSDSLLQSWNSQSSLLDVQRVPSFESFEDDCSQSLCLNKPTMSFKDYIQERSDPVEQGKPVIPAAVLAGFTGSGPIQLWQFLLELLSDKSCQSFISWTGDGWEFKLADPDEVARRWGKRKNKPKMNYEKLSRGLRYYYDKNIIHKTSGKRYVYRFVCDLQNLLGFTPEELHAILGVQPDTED
The settings on record: protein: recombinant; tags: N-terminal GST; dsDNA, one strand shown. The procedure, abridged: as §1

The target of a further test is T7, SPDEF (Homo sapiens, UniProt O95238 1-335).
T7 sequence: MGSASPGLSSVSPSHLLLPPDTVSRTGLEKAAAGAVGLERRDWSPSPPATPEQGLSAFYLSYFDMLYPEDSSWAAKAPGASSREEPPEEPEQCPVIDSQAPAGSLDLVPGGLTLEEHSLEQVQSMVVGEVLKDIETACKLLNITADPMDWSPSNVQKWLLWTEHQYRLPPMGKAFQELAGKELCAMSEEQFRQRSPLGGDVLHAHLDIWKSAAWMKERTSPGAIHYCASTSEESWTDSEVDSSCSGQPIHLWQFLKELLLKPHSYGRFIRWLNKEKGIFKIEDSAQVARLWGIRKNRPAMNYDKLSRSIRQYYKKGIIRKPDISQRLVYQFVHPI
Particulars: protein: recombinant; tags: N-terminal GST; dsDNA, one strand shown. The gist of the method:
as §1

The next test concerns the target T8, ETV7 (Homo sapiens, UniProt Q9Y603 1-341).
T8 sequence: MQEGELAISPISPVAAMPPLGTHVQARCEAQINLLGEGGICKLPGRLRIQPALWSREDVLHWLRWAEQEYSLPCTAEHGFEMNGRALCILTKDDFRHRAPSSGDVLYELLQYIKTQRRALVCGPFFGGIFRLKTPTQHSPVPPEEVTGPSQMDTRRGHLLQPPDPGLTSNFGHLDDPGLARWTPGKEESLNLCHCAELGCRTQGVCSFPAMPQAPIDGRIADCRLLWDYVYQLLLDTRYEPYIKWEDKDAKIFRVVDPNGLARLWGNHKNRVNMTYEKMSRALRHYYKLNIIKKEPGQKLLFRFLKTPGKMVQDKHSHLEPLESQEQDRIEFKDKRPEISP
Particulars: protein: recombinant; tags: N-terminal GST; dsDNA, one strand shown. The procedure, abridged: as §1

The next test has as its target T9, ELK1 (Homo sapiens, UniProt P19419 1-428).
T9 sequence: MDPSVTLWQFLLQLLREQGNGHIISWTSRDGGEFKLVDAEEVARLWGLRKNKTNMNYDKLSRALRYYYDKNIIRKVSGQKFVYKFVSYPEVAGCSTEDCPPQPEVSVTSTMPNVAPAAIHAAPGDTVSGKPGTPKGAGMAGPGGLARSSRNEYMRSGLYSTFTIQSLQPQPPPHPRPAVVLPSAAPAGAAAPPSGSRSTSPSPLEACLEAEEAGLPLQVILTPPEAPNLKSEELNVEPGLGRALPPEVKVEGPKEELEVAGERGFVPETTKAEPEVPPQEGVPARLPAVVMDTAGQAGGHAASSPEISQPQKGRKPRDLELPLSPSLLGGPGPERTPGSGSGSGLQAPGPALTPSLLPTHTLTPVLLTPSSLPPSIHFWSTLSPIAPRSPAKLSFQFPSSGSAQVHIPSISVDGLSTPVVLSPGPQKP
Particulars: protein: recombinant; tags: N-terminal GST; dsDNA, one strand shown. The procedure, abridged:
as §1

The target in another test is SPI1 (Homo sapiens, UniProt P17947 1-270). The settings on record: protein: recombinant; tags: N-terminal GST; dsDNA, one strand shown. The gist of the method:
as §1

Sequence of HSF1 (Q00613 whole entry): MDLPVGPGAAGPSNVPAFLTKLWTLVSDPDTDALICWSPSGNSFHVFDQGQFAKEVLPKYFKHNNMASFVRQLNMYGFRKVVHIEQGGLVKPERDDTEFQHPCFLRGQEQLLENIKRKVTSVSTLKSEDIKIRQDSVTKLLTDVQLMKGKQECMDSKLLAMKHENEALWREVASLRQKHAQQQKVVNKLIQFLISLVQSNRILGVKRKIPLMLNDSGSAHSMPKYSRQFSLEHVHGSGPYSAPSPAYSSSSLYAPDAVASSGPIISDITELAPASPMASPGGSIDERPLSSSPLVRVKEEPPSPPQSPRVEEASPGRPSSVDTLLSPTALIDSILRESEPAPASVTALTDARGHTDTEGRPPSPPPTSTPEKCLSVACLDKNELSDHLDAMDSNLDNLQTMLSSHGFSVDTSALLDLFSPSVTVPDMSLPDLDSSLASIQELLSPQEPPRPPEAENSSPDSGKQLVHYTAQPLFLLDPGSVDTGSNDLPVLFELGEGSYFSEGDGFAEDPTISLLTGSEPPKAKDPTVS
Sequence of CRX (O43186 whole entry): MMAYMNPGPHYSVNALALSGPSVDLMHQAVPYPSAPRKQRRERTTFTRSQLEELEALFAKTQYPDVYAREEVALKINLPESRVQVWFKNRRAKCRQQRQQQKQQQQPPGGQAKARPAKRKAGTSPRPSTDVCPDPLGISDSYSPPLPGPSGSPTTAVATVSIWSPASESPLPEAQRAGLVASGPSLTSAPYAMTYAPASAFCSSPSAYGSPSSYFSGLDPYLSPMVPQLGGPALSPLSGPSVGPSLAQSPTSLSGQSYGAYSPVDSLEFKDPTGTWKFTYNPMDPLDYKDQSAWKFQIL
Sequence of ETV6 (P41212 whole entry): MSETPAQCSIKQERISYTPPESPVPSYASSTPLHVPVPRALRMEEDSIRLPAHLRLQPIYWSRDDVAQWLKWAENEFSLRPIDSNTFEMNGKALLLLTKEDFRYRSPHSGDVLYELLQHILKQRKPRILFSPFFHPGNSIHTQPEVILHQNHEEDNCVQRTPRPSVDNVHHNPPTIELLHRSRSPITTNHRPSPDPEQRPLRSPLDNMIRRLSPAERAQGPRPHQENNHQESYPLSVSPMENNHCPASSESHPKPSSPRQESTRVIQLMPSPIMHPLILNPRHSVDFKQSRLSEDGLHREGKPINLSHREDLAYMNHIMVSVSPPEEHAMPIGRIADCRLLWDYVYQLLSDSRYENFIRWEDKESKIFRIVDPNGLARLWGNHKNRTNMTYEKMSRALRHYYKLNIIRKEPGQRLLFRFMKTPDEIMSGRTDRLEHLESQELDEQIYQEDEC
Sequence of ELF1 (P32519 whole entry): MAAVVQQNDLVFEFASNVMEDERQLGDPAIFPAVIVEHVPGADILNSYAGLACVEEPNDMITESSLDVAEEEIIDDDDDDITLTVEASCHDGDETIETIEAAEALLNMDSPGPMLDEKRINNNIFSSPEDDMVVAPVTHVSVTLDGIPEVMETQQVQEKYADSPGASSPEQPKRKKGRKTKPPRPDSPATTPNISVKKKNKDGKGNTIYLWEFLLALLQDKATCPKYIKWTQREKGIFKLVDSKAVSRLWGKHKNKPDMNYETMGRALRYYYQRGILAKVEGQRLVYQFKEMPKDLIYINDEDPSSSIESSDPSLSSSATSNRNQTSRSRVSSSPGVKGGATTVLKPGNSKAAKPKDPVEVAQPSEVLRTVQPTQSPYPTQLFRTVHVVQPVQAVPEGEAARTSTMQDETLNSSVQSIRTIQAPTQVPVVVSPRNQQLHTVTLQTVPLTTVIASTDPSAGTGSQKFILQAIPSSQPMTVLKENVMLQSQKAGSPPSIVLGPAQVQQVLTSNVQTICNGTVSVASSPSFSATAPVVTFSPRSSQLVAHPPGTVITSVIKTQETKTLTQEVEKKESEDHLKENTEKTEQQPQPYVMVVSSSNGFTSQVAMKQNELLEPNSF

Regarding TTAGGA, the binding signal was 1 fold enrichment (6-mer frequency, TF over GST control) with EHF; 1.28 fold enrichment (6-mer frequency, TF over GST control) with HSF1; 1.02 fold enrichment (6-mer frequency, TF over GST control) in the test with ELF3; 1.77 fold enrichment (6-mer frequency, TF over GST control) in the test with CRX; 1 fold enrichment (6-mer frequency, TF over GST control) in the test with ETV6.
With GGCTTT, the binding signal is 1.04 fold enrichment (6-mer frequency, TF over GST control) with ELF1; 1.05 fold enrichment (6-mer frequency, TF over GST control) in the test with EHF; 1.11 fold enrichment (6-mer frequency, TF over GST control) with ELK3; 1.11 fold enrichment (6-mer frequency, TF over GST control) with HSF1; 1.15 fold enrichment (6-mer frequency, TF over GST control) with ETV2; 1.47 fold enrichment (6-mer frequency, TF over GST control) with CRX. Also, the binding signal with ETV3L was 1.03 fold enrichment (6-mer frequency, TF over GST control); with ETS2, 1.03 fold enrichment (6-mer frequency, TF over GST control); with SPDEF, 1 fold enrichment (6-mer frequency, TF over GST control); in the test with ETV7, 1.16 fold enrichment (6-mer frequency, TF over GST control); with ETV6 it was 1.06 fold enrichment (6-mer frequency, TF over GST control).
As for AGAATG, the binding signal with ELK1 is 1.01 fold enrichment (6-mer frequency, TF over GST control); with EHF, 1.02 fold enrichment (6-mer frequency, TF over GST control); in the test with SPI1, 1.01 fold enrichment (6-mer frequency, TF over GST control); in the test with ELK3 it was 1.01 fold enrichment (6-mer frequency, TF over GST control); with HSF1 it was 2.08 fold enrichment (6-mer frequency, TF over GST control); with ETV2 it was 1.01 fold enrichment (6-mer frequency, TF over GST control). Further, the binding signal with ELF3 is 1.05 fold enrichment (6-mer frequency, TF over GST control); with CRX it was 1.09 fold enrichment (6-mer frequency, TF over GST control).
